# Calls of active or inactive are those of the source. Unless noted, no rule for the calls is given here.
# Legend:
# [1] = tested on: XIP peptide (Xip251-270) binding; assay: XIP fragment 251-270 binding compounds – biochemical, small-molecule microarray, fluorescence 635/667 nm, 0.1 µg/mL protein, primary screen (AID 1182); conditions: fluorescent protein binding, 635 nm, higher = more signal, called active from +8 up or from −8 down
# [2] = tested on: XIP peptide (Xip251-270); assay: compounds binding XIP fragment 251-270 – biochemical, small-molecule microarray, fluorescence 635/667 nm, 0.5 µg/mL protein, primary screen (AID 1183); conditions: fluorescence 635 nm, higher = more signal
# [3] = blood-stage malaria parasite viability loss – strain 3D7, DAPI fluorescence, 100 nL, primary screen (AID 1184);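 also: parasites grown inside human red blood cells in medium with human serum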; conditions: P. falciparum 3D7 growth, 3 d, higher = more signal
# [4] = target: Homeobox protein Hox-A13 (Mus musculus) (UniProt Q62424); assay: disruptors of Hoxa13 oligonucleotide interaction – biochemical, fluorescence polarization, labeled oligonucleotide, primary screen (AID 1185); conditions: Hoxa13:DNA binding, 15 min, higher = more signal, called active from +8 up or from −8 down
# Sequence of Homeobox protein Hox-A13 (Mus musculus) (Q62424 whole entry, looked up): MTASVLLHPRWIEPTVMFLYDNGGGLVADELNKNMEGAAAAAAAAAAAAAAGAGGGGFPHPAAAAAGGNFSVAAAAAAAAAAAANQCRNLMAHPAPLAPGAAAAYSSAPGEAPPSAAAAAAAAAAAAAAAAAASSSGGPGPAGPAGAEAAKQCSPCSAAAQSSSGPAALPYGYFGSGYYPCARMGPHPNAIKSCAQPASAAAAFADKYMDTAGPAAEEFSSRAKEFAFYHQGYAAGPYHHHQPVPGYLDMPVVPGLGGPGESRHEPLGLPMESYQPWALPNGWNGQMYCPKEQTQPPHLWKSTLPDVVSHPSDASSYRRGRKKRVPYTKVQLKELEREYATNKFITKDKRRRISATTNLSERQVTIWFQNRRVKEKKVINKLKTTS
# [5] = blockers of DNA damage checkpoint Chk1 activation – imaging, HeLa, hydroxyurea, phospho-Chk1 antibody, percent positive cells, primary screen (AID 1186); conditions: hydroxyurea-induced phospho-Chk1 immunofluorescence imaging, higher = more signal
# [6] = blockers of DNA damage checkpoint Chk1 activation – imaging, HeLa, hydroxyurea, phospho-Chk1 nuclear intensity, primary screen (AID 1187); conditions: hydroxyurea-induced phospho-Chk1 immunofluorescence imaging, higher = more signal
Structure (SMILES),composite z-score [1],composite z-score [2],z-score [3],z-score [4],z-score [5],z-score [6]
O=P(NCC1(CC2(c3ccccc3)CO2)CC1)(c1ccccc1)c1ccccc1 (stereo not given),0.588 (inactive),0.822,0.561,-3.26 (inactive),-0.124 (inactive),-0.208 (inactive)
C=CCC(OC(C)=O)[C@@H]1[C@@H](N(Cc2cc3ccccc3o2)C(=O)c2cccc3ccccc23)c2cc(OCCCO)ccc2N1C(=O)Cc1ccc2ccccc2c1 (stereo not given in full),-0.0088 (inactive),-0.102,-1.73,-1.02 (inactive),-0.394 (inactive),0.15 (inactive)
O=C(N1CCCCC1)[C@]1(CCS(=O)(=O)c2ccccc2)N=C(c2ccc(OCCCO)cc2)O[C@@H]1c1ccccc1,1.29 (inactive),0.75,-2.79,-5.68 (inactive),-0.599 (inactive),-1 (inactive)
O=C1O[C@H](c2ccccc2)[C@H](c2ccccc2)N2[C@H]1[C@@H](C(=O)NC[C@H](O)c1ccccc1)[C@]1(C(=O)Nc3ccc(C#CC4(O)CCCCCC4)cc31)[C@H]2c1ccccc1OCCO,-0.34 (inactive),0.814,-2.04,-2.77 (inactive),-0.0899 (inactive),-0.0113 (inactive)
C=C(/C(=C/C[C@@H](OC(=O)c1ccncc1)c1ccc(CO)o1)c1cc(C(=O)OC)ccc1OC)C(C)C,0.18 (inactive),0.813,-1.01,-4.08 (inactive),-0.471 (inactive),0.811 (inactive)
COCCOC(=O)N1C(=O)[C@@]2(c3cc(C#CCCO)ccc31)[C@H](C(=O)NC[C@H](O)c1ccccc1)[C@H]1C(=O)O[C@H](c3ccccc3)[C@H](c3ccccc3)N1[C@@H]2c1ccc(OCCO)cc1,-0.0001 (inactive),0.577,-1.99,-1.64 (inactive),0.0945 (inactive),0.298 (inactive)
CC(C)[Si]1(C(C)C)O[C@@H](c2ccccc2)c2cc(-c3ccc(-c4ccc(Cl)c(Cl)c4)o3)nc(CCc3ccccc3)c21,-0.0577 (inactive),-1.03,0.952,-0.21 (inactive),0.0301 (inactive),-0.289 (inactive)
C=CCOC(=O)[C@H]1[C@@H]2C(=O)O[C@@H](c3ccccc3)[C@@H](c3ccccc3)N2[C@@H](c2ccc(OCCOC(=O)[C@H]3C[C@H]4C(=O)N[C@@H](CCCC[N+](C)(C)C)C(=O)N4[C@H]3c3ccc(O)cc3)cc2)[C@]12C(=O)Nc1ccccc12,-0.436 (inactive),0.487,1.04,6.97 (inactive),-0.179 (inactive),-0.219 (inactive)
COC(=O)[C@@]1(Cc2ccc(OC)cc2)[C@H]2c3cc(C(=O)N(C)C)n(CCSCCO)c3C[C@H]2CN1C(=O)c1ccccc1,0.149 (inactive),0.504,-1.48,-5.09 (inactive),-0.02 (inactive),0.101 (inactive)
O=C(NCC(O)CO)[C@@]1(Cc2ccccc2)N=C(c2ccc(OCCCO)cc2)O[C@H]1c1ccccc1 (stereo not given in full),0.502 (inactive),0.801,-1.22,-4 (inactive),-0.607 (inactive),-0.29 (inactive)
CO[C@H]1O[C@H](CO)[C@@H](OC(=O)Nc2ccc(C(F)(F)F)cc2)[C@H](OC(=O)Nc2ccccc2)[C@@H]1OC(=O)Nc1ccccc1,0.384 (inactive),0.62,-0.0799,-5.23 (inactive),0.666 (inactive),0.389 (inactive)
O=C(NCC(F)(F)F)[C@@H]1c2ccccc2C(=O)N(Cc2ccccc2)[C@H]1c1ccc(CO)cc1,0.377 (inactive),-0.396,-0.778,-1.25 (inactive),-0.571 (inactive),-0.801 (inactive)
CC(C)C(CO)N1C(=O)[C@@H]2[C@H]3C(=O)OCC=C[C@H]3OC23C=CCN(c2ccc4ccccc4c2)C(=O)[C@@H]13 (stereo not given in full),0.0164 (inactive),-0.525,-0.279,-3.29 (inactive),0.207 (inactive),0.426 (inactive)
C=CCC(OC(C)=O)[C@@H]1[C@@H](N(Cc2ccc(-c3cccc(C(F)(F)F)c3)o2)C(=O)c2ccc(C)cc2)c2cc(OCCCO)ccc2N1C(=O)c1ccc2ccccc2n1 (stereo not given in full),-0.0348 (inactive),-0.789,-0.537,-0.918 (inactive),-0.51 (inactive),-0.703 (inactive)
COc1ccc(C#Cc2ccc3c(c2)[C@]2(C(=O)N3)[C@H](C(=O)N3CCN(c4ncccn4)CC3)[C@H]3C(=O)O[C@H](c4ccccc4)[C@H](c4ccccc4)N3[C@@H]2c2ccc(O)cc2)cc1,-0.219 (inactive),0.734,-1.08,-0.983 (inactive),-0.247 (inactive),-0.298 (inactive)
CCOC(=O)C1=C[C@@H](C(C)(C)C)N(S(=O)(=O)c2ccc(C)cc2)[C@H]1c1ccc(Cl)c(Cl)c1,-0.0073 (inactive),0.762,-1.96,-0.524 (inactive),-0.0683 (inactive),-0.633 (inactive)
Cc1ccc(N2C(=O)c3ccccc3[C@@H](C(=O)NCC(C)C)[C@@H]2c2ccc(CO)cc2)nc1,0.184 (inactive),0.934,0.524,-0.985 (inactive),-0.275 (inactive),-0.387 (inactive)
Cc1c(NC(=O)/C(C#N)=C/C=C/c2ccccc2)c(=O)n(-c2ccccc2)n1C,-0.3 (inactive),0.559,-0.582,-1.5 (inactive),0.062 (inactive),0.214 (inactive)
COCCCNC(=O)[C@@]1(Cc2ccccc2I)c2ccccc2C(=O)N(Cc2ccccc2)[C@H]1c1ccc(CO)cc1,0.433 (inactive),0.736,-1.04,-4.39 (inactive),-0.0143 (inactive),0.371 (inactive)
COc1cc(CO)cc(I)c1O[C@H]1C=C(C(=O)NCCO)C[C@@H](N(CCc2cccc(F)c2)C(=O)CCC2CCCC2)[C@@H]1O,0.131 (inactive),0.65,-2.18,-6.89 (inactive),0.624 (inactive),0.824 (inactive)
CN1C(=O)C2C=CC(C(O)C3=C[C@H]4C[C@@H](C3)C4(C)C)N(Nc3ccc([N+](=O)[O-])cc3[N+](=O)[O-])C2C1=O (stereo not given in full),0.334 (inactive),0.704,0.395,-3.59 (inactive),-0.21 (inactive),-0.257 (inactive)
COc1ccc([Si](C)(C)[C@H]2[C@H](CC(=O)N(CCO)Cc3ccccc3)O[C@@]3(C(=O)N(Cc4cccc(N5C(=O)c6cccc7cccc5c67)c4)c4ccccc43)[C@@H]2C)cc1,0.719 (inactive),0.6,-2.72,-1.4 (inactive),-1.31 (inactive),-1.11 (inactive)
O[C@@H](Cc1ccccc1)[C@@H](/C=C/c1ccccc1)NCc1ccccc1Br,-0.265 (inactive),0.727,0.871,-0.419 (inactive),-0.28 (inactive),0.364 (inactive)
C=CCN1Cc2ccccc2C[C@@]2(COC(c3ccc(OCCCO)cc3)=N2)C1=O,0.415 (inactive),0.793,-1.85,-3.96 (inactive),-0.221 (inactive),-0.208 (inactive)
COc1ccc(C(=O)Nc2cccc(CN3C(=O)[C@@]4(O[C@@H](CCn5cc([C@H](O)c6ccccc6)nn5)[C@H]([Si](C)(C)c5ccc(OC)cc5)[C@H]4C)c4ccccc43)c2)cc1,0.0252 (inactive),0.575,-2.31,0.472 (inactive),-0.694 (inactive),-1.14 (inactive)

# Reference: PubChem BioAssay
